Data as given in PubChem BioAssay (NCI).
Compounds without any hit were thinned out: in the full panel of roughly 79,000, 15% have a hit. Active and inactive are the calls of the source. No stated cut-off is given here; in the data, active means growth inhibition above about 70%; inactive means the rest.

Tests used:
[1] = NCI Yeast Anticancer Drug Screen. Data for the wt1 strain (AID 149);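 further: 0% = growth of vehicle-treated wt1 cultures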; conditions: S. cerevisiae wt1 strain (SPY 50644) growth inhibition, active compounds read high
Summary of the method: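 Vehicle-normalised growth inhibition; strain wt1; compound exposure.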

[2] = NCI Yeast Anticancer Drug Screen. Data for the rad50EPP+ strain (AID 151);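 further: 0% = growth of vehicle-treated control cultures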; conditions: S. cerevisiae rad50 mutant strain, active compounds read high
Summary of the method: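 One strain with a rad50 alteration (rad50EPP+) was compound-treated, its growth then compared to that of vehicle controls.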

[3] = NCI Yeast Anticancer Drug Screen. Data for the mgt1 strain (AID 153); conditions: S. cerevisiae mgt1 mutant growth inhibition, active compounds read high
Summary of the method: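 After exposure of the mgt1 yeast mutant to compound, growth was measured and reported as inhibition compared with vehicle controls.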

[4] = NCI Yeast Anticancer Drug Screen. Data for the rad50 strain (AID 155);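 further: 0% = growth of vehicle-only cultures of the same strain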; conditions: S. cerevisiae rad50 strain growth inhibition, active compounds read high
Summary of the method: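 A DNA repair-deficient yeast mutant serves as the test organism; compound-induced growth inhibition is calculated against vehicle-treated cells.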

[5] = NCI Yeast Anticancer Drug Screen. Data for the mec2-1 strain (AID 157); conditions: S. cerevisiae mec2-1 strain, active compounds read high
Summary of the method: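 Test agents were screened against the mec2-1 yeast strain, with defined DNA repair or cell cycle alteration. Growth was scored as inhibition against vehicle-only controls.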

[6] = NCI Yeast Anticancer Drug Screen. Data for the rad14 strain (AID 159);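 further: 0% = growth of vehicle-treated control cultures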; conditions: S. cerevisiae rad14 strain growth inhibition, active compounds read high
Summary of the method: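 Vehicle-treated cultures served as the baseline for growth inhibition of a DNA repair-mutant yeast strain exposed to each compound.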

[7] = NCI Yeast Anticancer Drug Screen. Data for the sgs1 mgt1 strain (AID 161);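 further: 0% = growth of cultures given vehicle only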; conditions: S. cerevisiae sgs1 mgt1 strain, active compounds read high
Summary of the method: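 Read-out: growth inhibition vs vehicle controls. Cells: mutant yeast strain deficient in DNA damage repair.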

[8] = NCI Yeast Anticancer Drug Screen. Data for the CLN2oe strain (AID 163);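 further: 0% = growth of vehicle-only control cultures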; conditions: S. cerevisiae CLN2oe strain, active compounds read high
Summary of the method: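 Here, growth inhibition in a cell-cycle-altered yeast strain after compound exposure was quantified against vehicle control growth.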

[9] = NCI Yeast Anticancer Drug Screen. Data for the cln2 rad14 strain (AID 165);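 further: 0% = growth equal to vehicle treated cultures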; conditions: S. cerevisiae cln2 rad14 strain, active compounds read high
Summary of the method: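 Growth of compound-exposed yeast (cln2 rad14 genotype) measured and expressed as inhibition relative to vehicle.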

[10] = NCI Yeast Anticancer Drug Screen. Data for the bub3 strain (AID 167); conditions: S. cerevisiae bub3 mutant strain, active compounds read high
Summary of the method: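 Inhibition values come from growth of compound-treated mutant yeast normalised to vehicle-treated controls.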

[11] = NCI Yeast Anticancer Drug Screen. Data for the mlh1 strain (AID 171);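 further: 0% = growth of vehicle-treated control cultures of the same strain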; conditions: S. cerevisiae mlh1 strain growth inhibition, active compounds read high
Summary of the method: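 Here the genetically defined yeast mutant is grown with each compound, and the extent to which its growth falls below that of vehicle-exposed cells is reported.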

[12] = NCI Yeast Anticancer Drug Screen. Data for the sgs1 strain (AID 173);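 further: 0% = growth of vehicle-only control cultures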; conditions: S. cerevisiae sgs1 mutant, active compounds read high
Summary of the method: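 Relative growth inhibition, referenced to vehicle, was determined in a yeast strain with a defined alteration affecting DNA damage repair or cell cycle control after compound exposure.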

[13] = NCI Yeast Anticancer Drug Screen. Data for the mlh1 rad18 strain (AID 175); conditions: S. cerevisiae mlh1 rad18 strain growth inhibition, active compounds read high
Summary of the method: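 In this whole-cell yeast screen, a strain with altered DNA damage repair is challenged with compound, and its growth is measured against matched vehicle-treated controls.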

[14] = NCI Yeast Anticancer Drug Screen. Data for the rad18 strain (AID 177); conditions: S. cerevisiae rad18 mutant growth inhibition, active compounds read high
Summary of the method: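 Screen uses a yeast strain with a defined lesion in DNA damage repair; compound effect is read as loss of growth compared to untreated vehicle cultures.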

[15] = at 5.0 µM (retest, dose inferred, filed as 0.5)
[16] = at 50.0 µM (retest, dose inferred, filed as 5.0)

Measured: growth inhibition

CC/C(=C(\c1ccccc1)c1ccc(OCC[N+](C)(C)C)cc1)c1ccccc1
active: [1]; at 11.0 µM 98% | [1]; at 33.0 µM 99% | [1]; at 100.0 µM 99% | [2]; at 11.0 µM 94% | [2]; at 33.0 µM 98% | [2]; at 100.0 µM 99% | [3]; at 11.0 µM 99% | [3]; at 33.0 µM 99% | [3]; at 100.0 µM 99% | [4]; at 3.7 µM 85% | [4]; [15] 70% | [4]; at 11.0 µM 97% | [4]; at 33.0 µM 98% | [4]; [16] 70% | [4]; at 50.0 µM 90% | [4]; at 100.0 µM 99% | [5]; at 11.0 µM 99% | [5]; at 33.0 µM 99% | [5]; at 50.0 µM 93% | [5]; at 100.0 µM 99% | [6]; at 3.7 µM 88% | [6]; at 11.0 µM 99% | [6]; at 33.0 µM 99% | [6]; at 100.0 µM 99% | [7]; [15] 74% | [7]; [16] 74% | [7]; at 50.0 µM 91.3% | [8]; at 11.0 µM 98% | [8]; at 33.0 µM 99% | [8]; at 100.0 µM 99% | [9]; at 50.0 µM 91% | [10]; at 11.0 µM 99% | [10]; at 33.0 µM 99% | [10]; at 50.0 µM 91.5% | [10]; at 100.0 µM 99% | [11]; at 3.7 µM 70% | [11]; at 11.0 µM 99% | [11]; at 33.0 µM 99% | [11]; at 100.0 µM 99% | [12]; at 11.0 µM 99% | [12]; at 33.0 µM 99% | [12]; at 100.0 µM 99% | [13]; at 50.0 µM 90.1% | [14]; at 3.7 µM 86% | [14]; at 11.0 µM 99% | [14]; at 33.0 µM 99% | [14]; at 100.0 µM 99%
inactive: [1]; at 1.2 µM -4% | [1]; at 3.7 µM 12% | [2]; at 1.2 µM 3% | [2]; at 3.7 µM 18% | [3]; at 1.2 µM -1% | [3]; at 3.7 µM 55% | [4]; at 1.2 µM 7% | [5]; at 1.2 µM -6% | [5]; at 3.7 µM 33% | [5]; [15] 31% | [5]; [16] 31% | [6]; at 1.2 µM 0% | [8]; at 1.2 µM -7% | [8]; at 3.7 µM 10% | [9]; [15] 21% | [9]; [16] 21% | [10]; at 1.2 µM -3% | [10]; at 3.7 µM 36% | [10]; [15] 22% | [10]; [16] 22% | [11]; at 1.2 µM -7% | [12]; at 1.2 µM -7% | [12]; at 3.7 µM 65% | [13]; [15] 27% | [13]; [16] 27% | [14]; at 1.2 µM 3%
